Laboratory results from the supplement of paper PMC11001985.
A number with no mark means an inactive call.

compound: C#CCNC(=O)CCSSCCC(=O)NCCc1ccc(C=O)c(C=O)c1; assay: lysine labeling ratio R10:1 (500 µM / 50 µM probe), SILAC-ABPP in living cells; higher = lower intrinsic lysine reactivity toward the probe, active = 2 or less; details: HeLa; probe concentrations 500 vs 50 µM
Outline: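 Measurements came from LC-MS/MS on a TIMS-TOF Pro of mixed SILAC light and heavy HeLa lysates after click to biotin-azide, trypsin digestion, neutravidin capture, DTT release and alkylation. Before lysis, the living cells sat in PBS at room temperature with 50 µM or 500 µM of an alkyne-tagged, disulfide-linked lysine probe, and labels were swapped forward and reverse. R per lysine is the median across both swap directions of the filtered median high-probe/low-probe MS1 peptide ratio. The cap is 20.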

Sequence of UniProt P21333 (P21333 whole entry): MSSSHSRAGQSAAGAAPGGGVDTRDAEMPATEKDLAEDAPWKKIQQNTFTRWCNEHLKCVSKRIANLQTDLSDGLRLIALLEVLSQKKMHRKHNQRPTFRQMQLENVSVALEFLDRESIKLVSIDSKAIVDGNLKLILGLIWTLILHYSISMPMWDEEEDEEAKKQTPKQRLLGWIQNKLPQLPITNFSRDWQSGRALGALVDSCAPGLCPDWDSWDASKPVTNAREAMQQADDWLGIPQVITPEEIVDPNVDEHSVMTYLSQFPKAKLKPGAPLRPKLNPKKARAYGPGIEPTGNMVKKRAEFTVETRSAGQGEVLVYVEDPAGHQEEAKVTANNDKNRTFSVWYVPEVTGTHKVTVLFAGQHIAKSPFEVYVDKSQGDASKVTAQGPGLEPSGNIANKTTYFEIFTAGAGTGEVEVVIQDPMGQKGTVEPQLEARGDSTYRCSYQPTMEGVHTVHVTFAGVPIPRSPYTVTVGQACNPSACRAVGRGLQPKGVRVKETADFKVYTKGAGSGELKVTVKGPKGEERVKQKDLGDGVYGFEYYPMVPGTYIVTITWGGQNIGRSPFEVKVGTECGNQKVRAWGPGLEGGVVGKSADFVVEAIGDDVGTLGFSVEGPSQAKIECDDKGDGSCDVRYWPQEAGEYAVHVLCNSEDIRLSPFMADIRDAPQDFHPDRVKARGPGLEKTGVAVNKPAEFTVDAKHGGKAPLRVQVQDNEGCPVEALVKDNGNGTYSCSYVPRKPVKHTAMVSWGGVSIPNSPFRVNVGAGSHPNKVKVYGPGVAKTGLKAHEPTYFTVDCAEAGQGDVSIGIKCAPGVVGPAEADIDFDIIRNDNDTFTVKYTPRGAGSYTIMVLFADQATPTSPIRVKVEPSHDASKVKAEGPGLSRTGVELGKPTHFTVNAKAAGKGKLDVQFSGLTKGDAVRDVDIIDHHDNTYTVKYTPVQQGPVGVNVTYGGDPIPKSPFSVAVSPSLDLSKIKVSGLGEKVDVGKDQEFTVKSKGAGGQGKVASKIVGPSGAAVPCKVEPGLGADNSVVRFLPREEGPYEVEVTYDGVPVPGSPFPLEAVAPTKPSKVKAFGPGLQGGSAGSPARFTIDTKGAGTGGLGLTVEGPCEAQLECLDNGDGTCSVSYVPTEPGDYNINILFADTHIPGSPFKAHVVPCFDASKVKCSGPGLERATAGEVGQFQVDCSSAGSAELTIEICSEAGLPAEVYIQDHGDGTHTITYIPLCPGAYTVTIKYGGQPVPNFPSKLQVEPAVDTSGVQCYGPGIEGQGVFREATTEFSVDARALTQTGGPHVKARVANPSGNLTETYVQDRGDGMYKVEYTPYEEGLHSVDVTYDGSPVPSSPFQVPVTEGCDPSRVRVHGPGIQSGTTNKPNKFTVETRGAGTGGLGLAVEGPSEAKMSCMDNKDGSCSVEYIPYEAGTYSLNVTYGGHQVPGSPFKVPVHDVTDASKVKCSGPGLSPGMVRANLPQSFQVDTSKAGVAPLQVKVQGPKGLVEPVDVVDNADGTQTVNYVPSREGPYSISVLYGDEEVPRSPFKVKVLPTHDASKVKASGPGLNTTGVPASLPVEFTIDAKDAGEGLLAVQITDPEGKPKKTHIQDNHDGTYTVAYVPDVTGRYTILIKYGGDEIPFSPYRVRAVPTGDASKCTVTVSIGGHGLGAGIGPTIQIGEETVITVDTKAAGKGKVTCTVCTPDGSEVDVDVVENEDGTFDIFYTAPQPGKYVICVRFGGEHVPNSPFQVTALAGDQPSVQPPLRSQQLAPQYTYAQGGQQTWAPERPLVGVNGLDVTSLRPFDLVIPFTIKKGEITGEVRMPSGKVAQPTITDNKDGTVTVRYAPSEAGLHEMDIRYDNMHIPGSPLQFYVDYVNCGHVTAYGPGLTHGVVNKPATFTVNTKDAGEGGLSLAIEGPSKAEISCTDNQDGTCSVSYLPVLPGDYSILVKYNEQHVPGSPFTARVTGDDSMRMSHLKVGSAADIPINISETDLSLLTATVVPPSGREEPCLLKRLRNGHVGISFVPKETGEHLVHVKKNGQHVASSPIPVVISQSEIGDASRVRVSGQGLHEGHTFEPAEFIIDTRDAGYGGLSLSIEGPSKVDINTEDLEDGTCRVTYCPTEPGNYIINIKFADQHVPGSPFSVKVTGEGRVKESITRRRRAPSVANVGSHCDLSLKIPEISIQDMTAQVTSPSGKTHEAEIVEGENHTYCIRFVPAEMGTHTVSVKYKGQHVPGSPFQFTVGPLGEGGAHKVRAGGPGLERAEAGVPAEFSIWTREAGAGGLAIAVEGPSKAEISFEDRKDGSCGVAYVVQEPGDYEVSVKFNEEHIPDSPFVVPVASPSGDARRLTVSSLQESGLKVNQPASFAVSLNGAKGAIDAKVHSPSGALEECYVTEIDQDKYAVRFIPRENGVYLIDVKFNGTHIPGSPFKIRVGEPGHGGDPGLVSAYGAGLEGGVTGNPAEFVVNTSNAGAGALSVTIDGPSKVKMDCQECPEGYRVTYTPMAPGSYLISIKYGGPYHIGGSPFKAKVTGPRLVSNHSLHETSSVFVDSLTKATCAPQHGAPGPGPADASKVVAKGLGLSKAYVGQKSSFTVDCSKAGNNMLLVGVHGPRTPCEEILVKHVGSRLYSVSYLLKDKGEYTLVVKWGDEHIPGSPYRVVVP
Sequence of UniProt Q02487 (Q02487 whole entry): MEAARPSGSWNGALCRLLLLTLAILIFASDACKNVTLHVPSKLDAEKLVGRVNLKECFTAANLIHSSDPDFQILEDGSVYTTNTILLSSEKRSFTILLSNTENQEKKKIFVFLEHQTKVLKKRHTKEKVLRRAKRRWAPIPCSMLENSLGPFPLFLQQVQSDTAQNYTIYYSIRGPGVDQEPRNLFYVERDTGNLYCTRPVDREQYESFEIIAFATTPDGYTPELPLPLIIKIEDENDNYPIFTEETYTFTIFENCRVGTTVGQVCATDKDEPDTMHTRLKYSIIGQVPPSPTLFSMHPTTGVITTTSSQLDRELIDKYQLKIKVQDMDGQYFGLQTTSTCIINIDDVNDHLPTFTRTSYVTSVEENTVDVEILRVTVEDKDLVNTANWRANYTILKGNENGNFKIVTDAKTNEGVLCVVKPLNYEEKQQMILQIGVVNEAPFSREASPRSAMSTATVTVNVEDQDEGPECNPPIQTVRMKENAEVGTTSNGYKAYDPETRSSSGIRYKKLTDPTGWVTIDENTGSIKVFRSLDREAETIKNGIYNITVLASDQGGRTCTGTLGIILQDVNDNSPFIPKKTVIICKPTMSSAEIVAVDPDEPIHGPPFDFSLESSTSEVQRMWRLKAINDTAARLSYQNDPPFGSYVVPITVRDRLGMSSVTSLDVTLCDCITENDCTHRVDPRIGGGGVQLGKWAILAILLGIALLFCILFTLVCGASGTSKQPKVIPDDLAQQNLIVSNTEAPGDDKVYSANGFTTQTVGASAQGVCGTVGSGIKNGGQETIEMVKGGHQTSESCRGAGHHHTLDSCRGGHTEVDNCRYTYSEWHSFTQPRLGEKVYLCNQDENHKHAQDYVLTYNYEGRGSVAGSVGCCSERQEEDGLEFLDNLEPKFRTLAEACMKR
Sequence of UniProt O00469 (O00469 whole entry): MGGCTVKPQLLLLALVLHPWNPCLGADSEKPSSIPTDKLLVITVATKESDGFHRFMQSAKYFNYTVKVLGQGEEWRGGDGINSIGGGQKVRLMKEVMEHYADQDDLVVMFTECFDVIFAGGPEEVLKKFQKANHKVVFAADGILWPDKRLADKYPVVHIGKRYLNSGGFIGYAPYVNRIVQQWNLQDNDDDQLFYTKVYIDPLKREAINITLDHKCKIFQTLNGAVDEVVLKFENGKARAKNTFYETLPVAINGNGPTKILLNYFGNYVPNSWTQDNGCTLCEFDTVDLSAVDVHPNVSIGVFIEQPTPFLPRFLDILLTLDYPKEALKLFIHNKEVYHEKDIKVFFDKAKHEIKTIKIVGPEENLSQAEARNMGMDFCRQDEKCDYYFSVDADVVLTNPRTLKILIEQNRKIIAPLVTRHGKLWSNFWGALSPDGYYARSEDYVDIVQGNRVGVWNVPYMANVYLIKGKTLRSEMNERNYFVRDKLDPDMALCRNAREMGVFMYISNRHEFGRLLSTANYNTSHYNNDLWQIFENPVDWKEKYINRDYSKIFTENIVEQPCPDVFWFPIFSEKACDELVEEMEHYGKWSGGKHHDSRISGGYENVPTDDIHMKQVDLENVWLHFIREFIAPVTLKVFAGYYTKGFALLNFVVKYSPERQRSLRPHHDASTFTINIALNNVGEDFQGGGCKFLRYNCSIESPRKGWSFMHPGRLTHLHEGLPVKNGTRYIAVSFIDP
Sequence of UniProt P05787 (P05787 whole entry): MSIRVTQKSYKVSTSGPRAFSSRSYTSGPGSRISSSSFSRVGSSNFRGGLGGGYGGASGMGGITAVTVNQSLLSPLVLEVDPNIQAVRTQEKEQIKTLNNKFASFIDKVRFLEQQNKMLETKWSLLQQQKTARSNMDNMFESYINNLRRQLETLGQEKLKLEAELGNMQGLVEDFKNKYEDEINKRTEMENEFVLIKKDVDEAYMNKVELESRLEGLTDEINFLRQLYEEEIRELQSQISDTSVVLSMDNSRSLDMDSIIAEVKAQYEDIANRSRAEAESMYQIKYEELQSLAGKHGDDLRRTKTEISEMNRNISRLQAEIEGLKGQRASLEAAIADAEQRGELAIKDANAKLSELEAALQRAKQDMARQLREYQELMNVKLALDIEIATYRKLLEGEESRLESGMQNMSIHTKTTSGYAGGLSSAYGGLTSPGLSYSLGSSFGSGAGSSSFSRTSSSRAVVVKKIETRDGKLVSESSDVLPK
Sequence of UniProt P37802 (P37802 whole entry): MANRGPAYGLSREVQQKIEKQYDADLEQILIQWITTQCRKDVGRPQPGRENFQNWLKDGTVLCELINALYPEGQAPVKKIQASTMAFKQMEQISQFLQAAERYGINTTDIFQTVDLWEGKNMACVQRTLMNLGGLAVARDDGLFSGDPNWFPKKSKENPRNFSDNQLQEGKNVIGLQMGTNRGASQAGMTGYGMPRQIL

Target	lysine labeling ratio R10:1
LAMC1 (lysine site: K1567) (UniProt P11047)	1.42 (active)
IGF1R (lysine site: K713) (UniProt P08069)	2.62
UniProt P46781 (lysine site: K11)	4.03
CACNA2D1 (lysine site: K577) (UniProt P54289)	4.82
EFNB2 (lysine site: K83) (UniProt P52799)	2.34
SPTBN1 (lysine site: K1063) (UniProt Q01082)	7.24
ECE1 (lysine site: K676) (UniProt P42892)	3.15
KIAA1549 (lysine site: K1262) (UniProt Q9HCM3)	0.805 (active)
DSC2 (lysine site: K270) (UniProt Q02487)	2.49
GAPDH (lysine site: K194) (UniProt P04406)	6.75
UniProt Q99623 (lysine site: K250)	3.72
HSP90B1 (lysine site: K733) (UniProt P14625)	3.26
AGRN (lysine site: K1368) (UniProt O00468)	1.88 (active)
EDIL3 (lysine site: K235) (UniProt O43854)	7.28
FN1 (lysine site: K249) (UniProt P02751)	2.7
UniProt P26639 (lysine site: K36)	3.28
FLNA (lysine site: K1801) (UniProt P21333)	3.7
PDIA3 (lysine site: K104) (UniProt P30101)	1.07 (active)
TAGLN2 (lysine site: K40) (UniProt P37802)	2.67
EIF3I (lysine site: K2) (UniProt Q13347)	2.67

Target	lysine labeling ratio R10:1
LAMB1 (lysine site: K215) (UniProt P07942)	2.29
FLNA (lysine site: K2133) (UniProt P21333)	2.27
HEG1 (lysine site: K1073) (UniProt Q9ULI3)	3.38
IGSF8 (lysine site: K143) (UniProt Q969P0)	2.9
XRCC6 (lysine site: K114) (UniProt P12956)	2.12
TKT (lysine site: K144) (UniProt P29401)	10.4
GBE1 (lysine site: K554) (UniProt Q04446)	0.937 (active)
HSPA5 (lysine site: K353) (UniProt P11021)	3.4
PLOD2 (lysine site: K89) (UniProt O00469)	1.37 (active)
PTK7 (lysine site: K518) (UniProt Q13308)	1.76 (active)
PDIA4 (lysine site: K366) (UniProt P13667)	1.22 (active)
DSC2 (lysine site: K381) (UniProt Q02487)	1.71 (active)
PLOD2 (lysine site: K486) (UniProt O00469)	2.27
HNRNPC (lysine site: K94) (UniProt P07910)	3.25
PTGES2 (lysine site: K225) (UniProt Q9H7Z7)	1.93 (active)
UniProt P61978 (lysine site: K34)	3.82
UniProt P62263 (lysine site: K125)	5.61
TLN1 (lysine site: K1190) (UniProt Q9Y490)	14.3
UniProt P05787 (lysine site: K11)	6.14
FRAS1 (lysine site: K3209) (UniProt Q86XX4)	2.67
